Test results: PubChem BioAssay AID1159580 (chemical genetic matrix, 2015)
Screen size: about 5,500 compounds; about 2,000 (36%) were called active. Another 18% or so got no clear call; they are omitted. No stated cut-off is given here; in the data, active means normalized growth mostly below about 0.91 (no sharp cut-off); inconclusive means no clear call, values can overlap the other calls; inactive means mostly above about 0.92. This is one part of the list.

Experiment: chemical genetic growth profiling, strain panel (AID 1159580);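 further: tested at 20 µM; growth read once vehicle control cultures reached saturation at 30 °C; 1 = growth at the plate median or of vehicle wells; lower values mean less growth of the strain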
Conditions: S. cerevisiae deletion strains, growth OD

Measured: normalized growth

CCC(C)COC(=O)/C=C/c1ccc(N=Cc2ccc(OC)cc2)cc1 (stereo unspecified)
active: locus YHR030C, strain SLT2, active compounds read low 0.531 | locus YJL095W, strain BCK1, active compounds read low 0.474 | locus YJR066W, strain TOR1 (second series), active compounds read low 0.241 | locus YLR113W, strain HOG1, active compounds read low 0.696 | locus YPL256C, strain CLN2, active compounds read low 0.798
inactive: locus YAR019C, strain CDC15, active compounds read low 0.961 | locus YBL105C, strain PKC1, active compounds read low 0.968 | locus YBR135W, strain CKS1, active compounds read low 0.969 | locus YBR136W, strain MEC1, active compounds read low 0.969 | locus YBR160W, strain CDC28, active compounds read low 0.978 | locus YDL017W, strain CDC7, active compounds read low 0.98 | locus YDL028C, strain MPS1, active compounds read low 0.984 | locus YDL101C, strain DUN1, active compounds read low 0.948 | locus YDL108W, strain KIN28, active compounds read low 0.965 | locus YDL132W, strain cdc53, active compounds read low 0.958 | locus YDL214C, strain PRR2, active compounds read low 0.845 | locus YDR052C, strain DBF4, active compounds read low 0.969 | locus YDR054C, strain cdc34, active compounds read low 0.964 | locus YDR226W, strain ADK1, active compounds read low 0.955 | locus YDR477W, strain SNF1, active compounds read low 0.842 | locus YER123W, strain YCK3, active compounds read low 0.743 | locus YER133W, strain GLC7, active compounds read low 0.804 | locus YFL009W, strain cdc4, active compounds read low 0.972 | locus YFL029C, strain CAK1, active compounds read low 0.962 | locus YFR003C, strain YPI1, active compounds read low 0.968 | locus YFR019W, strain FAB1, active compounds read low 0.843 | locus YFR028C, strain CDC14, active compounds read low 0.952 | locus YGR040W, strain KSS1, active compounds read low 0.811 | locus YGR052W, strain FMP48, active compounds read low 0.779 | locus YGR092W, strain DBF2, active compounds read low 0.646 | locus YHR079C, strain IRE1, active compounds read low 0.814 | locus YHR082C, strain KSP1, active compounds read low 0.852 | locus YHR205W, strain SCH9, active compounds read low 0.662 | locus YIL147C, strain SLN1, active compounds read low 0.965 | locus YJL128C, strain PBS2, active compounds read low 0.921 | locus YJL157C, strain FAR1, active compounds read low 0.864 | locus YJR016C, strain ILV3, active compounds read low 0.963 | locus YJR066W, strain TOR1, active compounds read low 0.794 | locus YKL048C, strain ELM1, active compounds read low 0.805 | locus YKL067W, strain YNK1, active compounds read low 0.873 | locus YKL101W, strain HSL1, active compounds read low 0.831 | locus YKL193C, strain SDS22, active compounds read low 0.962 | locus YKL203C, strain TOR2, active compounds read low 0.826 | locus YLR133W, strain CKI1, active compounds read low 0.825 | locus YLR403W, strain SFP1, active compounds read low 0.742 | locus YML070W, strain DAK1, active compounds read low 0.814 | locus YMR001C, strain CDC5, active compounds read low 0.964 | locus YMR205C, strain PFK2 (second series), active compounds read low 0.861 | locus YMR277W, strain FCP1, active compounds read low 0.966 | locus YNL006W, strain LST8, active compounds read low 0.972 | locus YNL020C, strain ARK1, active compounds read low 0.836 | locus YNL161W, strain CBK1, active compounds read low 0.97 | locus YNL183C, strain NPR1, active compounds read low 0.795 | locus YNL207W, strain RIO2, active compounds read low 0.947 | locus YNL222W, strain SSU72, active compounds read low 0.972 | locus YNL307C, strain MCK1 (second series), active compounds read low 0.783 | locus YOL078W, strain AVO1, active compounds read low 0.958 | locus YOL136C, strain PFK27, active compounds read low 0.755 | locus YOR061W, strain CKA2, active compounds read low 0.803 | locus YOR119C, strain RIO1, active compounds read low 0.816 | locus YOR231W, strain MKK1, active compounds read low 0.785 | locus YOR329C, strain SCD5, active compounds read low 0.975 | locus YPL031C, strain PHO85, active compounds read low 0.819 | locus YPL153C, strain RAD53, active compounds read low 0.83 | locus YPL204W, strain HRR25, active compounds read low 0.719 | locus YPL209C, strain IPL1, active compounds read low 0.959 | locus YPR025C, strain CCL1, active compounds read low 0.968 | locus YPR106W, strain ISR1, active compounds read low 0.951 | locus YPR111W, strain DBF20, active compounds read low 0.944 | strain NNK1, active compounds read low 0.941 | strain TSCII, active compounds read low 0.95
